# Measurements as given in the supplement of paper PMC10105736.
# A number with no mark means an inactive call.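 Rule for the calls: active = MAPPIT score above the 99th percentile of random reference set scores in the same batch; inactive = at or below it.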
# B1: hig (protein)
# chain: MWSRQRMRHKPLWALISLTVLLLVLDKSNANTEPVETSTTSEPDASPGCRAPDVRFTIVKPEATTEQPLAKFETTQIYLPEDFTTADVEFVDSVPRHPNENHAAVINPYSLDLGDDHLHVGDAAASLVGDDDLGDEDEDHHGDPEDKRLNANRKQGKRRRAGSGRRRRIENENGQTGRGRGSRYKRHAILHDTEASPETDRWAGSKLAAEGDVYYVHIADILKSREPNRELKSKLHKLKMKARLNKCLAEGGKEKCTRLLKKKPKKKVVEKEQTLKKEKKFPKEEQSKEKVPENGQTPKEDELELDHPETAAAHHRRRGDSHAAELDQRDRSPRWRRRRSTEFKGDLGQLPPESGIGPEPEPLADQDLKDLQQYGNQSSSARVALLWQRVKRKSGKTTGALSRPKGGGDSSSKTTSRKDKGIYDEEAGYTPIHPDDPEFDEEEEEDEEVDILQQFTEVSEIRFPGEIGPMGDRRLCKIRCVKGKWVGPLCATNEEDDNGNVKFQPLYKSCHVNRIPSHLLLSYRNISVTPIPPNRGWRKTRLSKSTLLSNTEINVGWDLPHGHSLQARCQELGIYKLLGESRVLCSNGLWAPRMPSCVPTTVLTNYSEDSAPSIRIKIFNGSHSFEPSGVMAVPPHSTVLMDCMYPRVRGTPEWSWTSWYMQYSTGWSPAQEEKAVRYRLSIKNIENNDSGTFTCTSPRGLTNSIAVVVATSTCPQLTEPLAPLKLRLEGNKLGQRAHYECPEGFRLDGAWNATCLASGNWSSPTPTCHAIQCPRLELDDPHLSLIELNTSAWGRAVFKCQWGFKLTGPAQLDCEPSGVWSGPVPRCKVIQCVMPVAPLNGRIGGTSLSQRRLTVGALVTFSCNDGHSLVGESSIICTENGQWSHSPPFCKSQCPYPGDPPNGLIAPLKFNYDAGDYLSVQCRPGFVQSYEGPPERPKCQPDGRWSGPMPKCKSYEEV
# B2: heix (protein)
# chain: MATSSQLLPNGNLSRNGKTKTEDGEEVEAVVGARAAGADAGVALTGRLTGHPSTSGTFMKLKTYLLALRPWSLSASLVPTLLGSALAYRSQWAEEFSLATFFLTAFTVVTVHCAGNVVNTYFDFIKGIDKQKADDRTLVDHILTKDEVVSLGAILYMAGCGGFVLLAVLSPAKMEHLALIYFGGLSSSFLYTGGIGFKYIALGDLVILILFGPISVLFAFMSQTGHLDWTTMGYAIPLALNTEAILHSNNTRDADNDRRAGIVTLAILIGRTASHVLYAMLLFAPYSLFFIFGLKYSLWFLLPLVTLPQAFQIEKRFRNEQTMHLVPRQTAKLNFFFGILYVVACCCAHQLPTFGLRRN
# B3: Cpsf6 (protein)
# chain: MADVVLDLYAEDLDKDFAGQAQDEFGGDGVDLYDDIGGPTESAASGGGGGGTPSADGAAGPGSGEPGERNSGGPNGVYHQSSGSLTPTMNRRYQLYVGNLTWWTTDQDIANSLRDIGVSDLQEVKFFENRANGQSKGFSVISLGSESSLRAVLDQLPKKEMHGQAPVVTYPSKQALTQFESLQKTRPVPPPQQNGPPRGPAPPSMGGGPMPTGHPGGPQGGGPPGHPPRGMNSIMQPGQYRPQHMSQVPQVGGPNSGPPRMQPPMHPQGGLMGNQQPPPRYPSAQGQWPGQRPGGPRPGPPNGPPQRPMFQGGPMGMPVRGPAGPDWRRPPMHGGFPPQGPPRGLPPAPGPGGPHGAPAPHVNPAFFNQPGGPAQHPGMGGPPHGAPGPQPGMNMPPQQGMNMTPQHGPPPQFAQHGPRGPWPPPQGKPPGPFPDPQQMGPQLTEVEFEEVMSRNRTVSSSAIARAVSDAAAGEYSSAIETLVTAISLIKQSKVAHDERCKILISSLQDTLHGIEAKSYNRRERSRSRERSHRSRQRRERSTSRYRERSRERERDRDRERERDGGSYRERSRSRERERQAPDHYRDDSRSVRPRKSPEPVVAEAAEAPSSKRYYEDRERYRSSDRERRDRDRDRDRERERDRDRREEHRSRH
# B4: Pfdn2 (protein)
# chain: MSTESAKPALSQEAIVAQFQQLRNEQRNLVNSLNTLEMDLREHKTVIETLEAADPERKCFRQIGGVLCERTVKEVLPQLVENKDFIAKTIQMVTNDLSKKGSELNKFKEEHNIKIRGEHLVAEGAKGDDAEDKAENRNVLVFN
# B5: Vps25 (protein)
# chain: MAEFQWPWEYTFPPFFTLQPHEETRQQQLKVWTDLFLKYLRHTNRFTLSIGDQNSPLFHNEALKRRLSPELVLAILGELERSGHANPLDKRRQEWQVYWFTLEEYGNMVYDWVQETGQTNTICTLYEIASGENTSHLDFYGVDEAVLLSALRLLEEKGRCELIEMDGSHGVKFF
# B6: up (protein)
# chain: MSDDEEYTSSEEEEVVEETREETKPPQTPAEGEGDPEFIKRQDQKRSDLDDQLKEYITEWRKQRSKEEDELKKLKEKQAKRKVTRAEEEQKMAQRKKEEEERRVREAEEKKQREIEEKRMRLEEAEKKRQAMLQAMKDKDKKGPNFTIAKKDAGVLGLSSAAMERNKTKEQLEEEKKISLSFRIKPLAIEGFGEAKLREKAQELWELIVKLETEKYDLEERQKRQDYDLKELKERQKQQLRHKALKKGLDPEALTGKYPPKIQVASKYERRVDTRSYDDKKKLFEGGWDEISKDSNEKIWNEKKEQYTGRQKSKLPKWFGERPGKKAGEPETPEGEEDAKADEDIVEDDEEVEEEVVEEEDEEAEEDEEEEEEEEEEEEEEEEEEEEEEEEEEEEEE
# How the values were obtained:
# Assay in all cases: MAPPIT interaction score (arbitrary units); higher = stronger binary interaction signal, active = hit call of the paper
# Pex3 = details: MAPPIT configuration: N-C
# SsRbeta = details: MAPPIT configuration: N-C; pair source set: screen_3
# Pfdn1 = details: MAPPIT configuration: N-N; pair source set: Curagen_high_conf
# Pfdn5 = details: pair source set: Lit-BM-16
# Pgam5 = details: MAPPIT configuration: N-N; pair source set: DPIM
# Pgd = details: pair source set: RRS
# 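Note: HEK293T cells with Epo stimulation, STAT-responsive firefly luciferase reporter, fold induction versus unstimulated cells divided by the larger fold induction of two negative controls lacking either bait or prey.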
binder,measurement,setting,value
B1,MAPPIT interaction score,Pex3; pair source set: screen_3,1.39
same,MAPPIT interaction score,SsRbeta,-0.0878
B2,MAPPIT interaction score,Pex3; pair source set: screen_4,-0.663
B3,MAPPIT interaction score,Pfdn1,0.767
B4,MAPPIT interaction score,Pfdn5; MAPPIT configuration: N-C,2.36
same,MAPPIT interaction score,Pfdn5; MAPPIT configuration: N-N,5.93 (active)
B5,MAPPIT interaction score,Pgam5,2.9 (active)
B6,MAPPIT interaction score,Pgd; MAPPIT configuration: N-C,1.18
same,MAPPIT interaction score,Pgd; MAPPIT configuration: N-N,0.149
